HT1080NT lethal: qHTS for induction of synthetic lethality in tumor cells producing 2HG: qHTS for the HT-1080-NT fibrosarcoma cell line | HT-1080-NT fibrosarcoma viability, CellTiter-Glo ATP luminescence, 48 h | Potency, µM (doses to about 46.1 µM), inactives show at the top dose activity, negative = less viability, most hits filed as cytotoxic | hit rate 1.6% among 360,000;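 note: NT is the 2HG producing partner of a matched IDH1 knockdown line; potency is the fitted concentration of half-maximal effect; 0% = DMSO-treated cells and -100% = media-only wells without cells; nearly all actives have a fitted effect of over 55% in size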
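Fibrosarcoma NT cells, 750 per well in 5% FBS RPMI, were exposed to compound for 48 hours. Viability: CellTiter-Glo luminescence.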
IL1B secr inh: qHTS for Inhibitors of Inflammasome Signaling: IL-1-beta AlphaLISA Primary Screen. AID 743279, 2014. hit rate 4.7% among 360,000. THP-1 LPS/ATP IL-1B secretion, AlphaLISA, 16 h; stronger effect = lower value. activity change, % at 57.5 µM; in the data active = activity change below about -50%; inconclusive = mostly about -30% to -49%
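THP-1 cells pretreated 1 hr with compounds (up to 57.5 uM final), then stimulated with LPS (250 ng/mL final) plus ATP (1.25 mM final); secreted IL-1B measured by AlphaLISA after 16 hr, decreased signal indicating inhibition.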
TDP1 cell noCPT: qHTS for Inhibitors of human tyrosyl-DNA phosphodiesterase 1 (TDP1): qHTS in cells in absence of CPT | DT40 Tdp1-/- hTDP1 cells, no CPT, ATP luminescence, 48 h | Potency, µM (titrated, usually from 46.2 µM), for inactives: at the highest dose activity change, negative = growth inhibition, actives largely listed as inhibitors | hit rate 15% among 420,000 | AID 686978, 2013; note: potency is the fitted concentration of half-maximal effect; nearly all actives have a fitted effect of over 55% in size
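Seeded 400 DT40-hTDP1 cells/well (vehicle DMSO, no 20 nM CPT); pinned compounds; ≥48 hr at 37 °C; CellTiter-Glo luminescence as viability measure.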
DT40 TDP1 CPT: qHTS for Inhibitors of human tyrosyl-DNA phosphodiesterase 1 (TDP1): qHTS in cells in presence of CPT | chicken DT40 Tdp1-/-;hTDP1 cells + 20 nM CPT, ATP luminescence, 48 h | Potency, µM (top dose mostly 46.2 µM), for the others: top-dose activity change, negative = growth inhibition, hits mostly inhibitors | hit rate 12% among 420,000 | AID 686979, 2013; note: potency is the fitted concentration of half-maximal effect; nearly all actives have a fitted effect of over 55% in size
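Chicken DT40 Tdp1-/- cells complemented with human TDP1, 400 cells/well, exposed to compounds plus 20 nM camptothecin for at least 48 h at 37 C; viability read as ATP content by CellTiter-Glo luminescence.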
HT1080 IDH1KD tx: qHTS for induction of synthetic lethality in tumor cells producing 2HG: qHTS for the HT-1080-IDH1KD cell line; HT-1080 IDH1 knockdown viability, ATP luminescence, 48 h; Potency, µM (doses to about 46.1 µM), without a hit: top-dose activity, negative = toxicity, usual class: cytotoxic; hit rate 2% among 360,000;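 note: potency is the fitted concentration of half-maximal effect; 0% = DMSO wells and -100% = cell-free medium wells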
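IDH1KD HT-1080 cells, 750/well, RPMI + 5% FBS; compound pinned after 2 h settling; 48 h, 37 °C; CellTiter-Glo luminescence; % activity normalised to DMSO and no-cell wells; curves fitted, classed by r2 and efficacy.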
* marks the source's active call; other numbers are inactive results; ? = inconclusive; . = no result shown; ! = repeats disagree; [ ] = another dose, or the depositor's remark. Most compounds without a hit are left out; they make up all but 19% or so of the library. Unless noted, calls come from the whole dose curve; as a rule, active = well fitted curve in the direction sought with a large enough effect; inconclusive = small, poorly fitted or top-dose-only effect, or another doubt; inactive = no such curve, though single readings can be large; an effect the other way counts as inactive or inconclusive. Unless noted, % is set by controls: 0 for no effect and ±100 for the full control effect.

SMILES | HT1080NT lethal | IL1B secr inh | TDP1 cell noCPT | DT40 TDP1 CPT | HT1080 IDH1KD tx
CCc1cccc(NC(=O)c2ccc(NC(=O)N3CCSc4ncccc43)cc2)c1 | . | . | 16.4µM* | 20.6µM* | .
CSc1ncc(Cl)c(C(=O)O)n1 | 13.4% | 19.2 | -2.2% | -5.2% | 12.9%
CC(C)c1cccc(O)c(=O)c1 | -21.2% | 0.0 | 22.4µM* | 6.51µM*! | -22.5%
CCN(CC)S(=O)(=O)c1ccc2c(c1)c(=O)c(C(=O)NCc1ccccc1OC)cn2C | . | . | 18.4µM* | 23.1µM* | .
CCC(=Nc1ccc2c(c1)CCC2)c1c(O)n(C2CCCCC2)c(=O)[nH]c1=O | -0.8% | 20.0 | 18.4µM* | 29.1µM* | -0.7%
CCCCCCC(Cl)(Cn1ccnc1)c1ccccc1 (centres undefined) | -6.8% | -17.9 | 14.6µM* | ? | -9.8%
CCC(=NCc1ccc2c(c1)OCO2)c1c(O)n(C)c(=O)n(C)c1=O | -13.7% | -25.8 | 20.6µM* | ? | -18.6%
CC(C)C[C@H](NC(=O)[C@H](Cc1ccccc1)NC(=O)CNC(=O)[C@H](C)NC(=O)[C@@H](N)Cc1ccc(O)cc1)C(=O)O | . | . | -11.5%[4.12 µM] | 2.4%[4.12 µM] | .
Cc1ccc2oc(=O)c(-c3nc4ccc(C)cc4[nH]3)cc2c1 | . | . | -29.4% | ? | .
CCc1cccc(CC)c1NC(=S)N1CC2CC(C1)c1cccc(=O)n1C2 (centres undefined) | 26.3% | 17.3 | -6.8% | -0.6% | ?
COc1ccc(CN2C(=O)NC(=O)/C(=C\c3cc(OC)c(OC)c(OC)c3)C2=O)cc1 | 0.8% | -15.7 | ? | 18.4µM* | -6.1%
COOCC1(C(=O)OC)C[C@H](c2ccc(OC)cc2)N(Cc2ccccc2OC)[C@@H]1c1ccccc1C (some centres undefined) | -14.9% | 8.1 | ? | ? | -14.5%
CN1C(=O)COc2c(C(=O)N[C@@H]3CN4CCC3CC4)cc(Cl)cc21 | . | . | -12.2% | 5.8% | .
Cc1cc(=O)oc2c1c(C)nn2-c1nn[nH]n1 | 5.0% | 23.0 | ? | 20.6µM* | 7.2%
Cc1ccc(-c2cc(-c3ccccc3)cc(-c3ccccc3)[n+]2-c2ccccc2C(=O)O)cc1 | -25.8% | -1.9 | 9.2µM* | 9.2µM* | -13.4%
CC(=O)Nc1ccccc1OP1(=O)COc2ccccc2OC1 | 23.2% | 15.9 | 4.1% | 1.5% | 3.3%
CC(=O)Nc1ccc2c(c1)CC1(C(=O)N(C)C(=O)N(C)C1=O)C1CCCN21 (centres undefined) | 14.4% | -9.1 | -22.3% | 3.4% | 2.5%
O=C1NC(=O)C2(C(=O)N1)C(c1ccc(F)cc1)NC(=S)NC2c1ccc(F)cc1 (centres undefined) | 17.4% | 28.3 | 4.1% | -16.3% | -0.9%
NP(=O)(OCCCCc1ccccc1)Oc1ccccc1Cl (centres undefined) | ? | 21.3 | -27.3% | -8.8% | 10.7%
Cc1ccc(-n2c(C)nc3ccccc3c2=O)cc1C | -1.1% | 28.5 | 14.6µM* | ? | -2.1%
COc1ccccc1C=C1C(=O)NC(=S)NC1=O | -2.0% | ? | 2.2% | -17.3% | -4.9%
C[N+](C)(C)CC1CCCC(C[N+](C)(C)C)C1=O (centres undefined) | ? | -22.7 | 0.058µM* | 0.0411µM* | 3.66µM*
CCC(=NCc1cc(OC)cc(OC)c1)c1c(O)n(C)c(=O)n(C)c1=O | 8.5% | 2.5 | 8.91µM* | 10µM* | 1.2%
CCCCn1c(O)c(C(C)=NCc2ccc3c(c2)OCO3)c(=O)[nH]c1=O | -2.5% | 8.0 | ? | ? | -0.9%
CC(C)C[C@H]1C(=O)N2CCCC2[C@]2(O)O[C@](NC(=O)[C@@H]3C=C4c5cccc6[nH]cc(c56)CC4N(C)C3)(C(C)C)C(=O)N12 (some centres undefined) | -24.5% | -6.9 | 16.4µM* | ? | -22.5%
SMILES | HT1080NT lethal | IL1B secr inh | TDP1 cell noCPT | DT40 TDP1 CPT | HT1080 IDH1KD tx
CC1=CC2/C=C(\C)CCC(O)C(O)/C=C/C(=O)C23C(=O)NC(CC(C)C)C3C1C (centres undefined) | 11.6µM* | -105.9* | 1.84µM* | 3.66µM* | 7.31µM*
Cc1ccccc1C1CC(=O)Nc2ccc3ccccc3c21 (centres undefined) | . | . | 11.6µM* | 11.6µM* | .
COc1cc(OC)c(OC)cc1/C=C1/C(=O)NC(=O)N(Cc2ccccc2)C1=O | 0.0% | -15.7 | ? | -0.9% | 0.4%
O=C(Nc1sc2c(c1C(=O)Nc1ccc(Cl)cc1)CCCC2)c1cccs1 | . | . | 3.66µM* | 5.8µM* | .
O=c1[nH]c(=O)n(-c2ccc(Br)cc2)c(O)c1C=NCCN1CCCCC1 | -0.3% | 3.7 | 2.0% | 24.0% | 13.3%
Cc1nc2ccccc2c(=O)n1-c1ccc(-c2ccccc2)cc1 | -0.5% | 4.5 | ? | ? | -2.6%
CCCCn1c(O)c(C(CC)=Nc2ccc(OC)cc2OC)c(=O)[nH]c1=O | -15.1% | -8.6 | ? | ? | -23.9%
CCCCCc1cc(O)c2c(c1)OC(C)(C)c1ccc(C)cc1-2 | . | . | 9.44µM* | 16.8µM* | .
Cn1cc(C(=O)NP(=O)(N2CCOCC2)N2CCOCC2)c2ccccc21 | -1.5% | 5.9 | 13.1% | 9.3% | -1.5%
CN1C(=O)c2ccccc2Sc2ccc(NC(=O)NCc3ccc(Cl)cc3)cc21 | . | . | 16.4µM* | 23.1µM* | .
C[C@H]1CN([C@@H](C)CO)C(=O)c2cc(NC(=O)Nc3cccc4ccccc34)ccc2O[C@@H]1CN(C)Cc1ccc(-c2ccccc2)cc1 | -29.8% | 0.9 | 16.4µM* | 23.1µM* | -1.1%
CC(C)(C)NC[C@H](O)COc1cccc2[nH]c(C#N)cc12 | . | . | -14.6% | -7.4% | .
C#CCCC[C@@H]1OC(=O)CNC(=O)C([C@@H](C)CC)NC(=O)[C@@H]2CCCN2C(=O)C([C@@H](C)CC)OC(=O)[C@H](Cc2ccccc2)N(C)C(=O)[C@H](C(C)C)NC(=O)C1(C)C (some centres undefined) | ? | -14.3 | 20.6µM* | 13µM* | ?
COc1ccc2c(c1)[nH]c1c(C)nccc12 | -0.4% | -71.7* | 20µM* | 12.6µM* | -6.6%
CCCS(=O)(=O)NC(=O)C1(C)CCCN(C(=O)c2ccccc2OC)C1 (centres undefined) | ? | 9.0 | 1.8% | 6.9% | 22.8%
O=C(Nc1cccc(F)c1)N1CCC2(CC1)CCN(C(=O)Oc1ccccc1)CC2 | . | . | 23.1µM* | ? | .
Cc1ccc(OCC(=O)Nc2ccc(Cl)cc2C(=O)c2ccccc2)cc1 | 15.7% | 0.0 | -23.4% | -3.9% | 7.4%
CC(C)c1ccc(C(=O)N2CCCC(c3cc(C(=O)Nc4ccccc4Cl)no3)C2)cc1 (centres undefined) | 21.7% | 36.3 | 5.8µM* | 14.6µM* | 1.2%
O=C(O)CSC(=S)N1CC2CC(C1)c1cccc(=O)n1C2 (centres undefined) | 10.9% | 6.0 | ? | -0.6% | -2.2%
CC1(Cc2ccc(C(F)(F)F)nc2)C(=O)Nc2cc(-c3ccccc3Cl)ccc21 (centres undefined) | -26.7% | . | ? | 16.4µM* | ?
CCn1c(NN=O)nc2ccccc21 | -25.1% | 99.6 | ? | 7.31µM* | ?
CN[C@@H]1C[C@@H](c2ccc(Cl)c(Cl)c2)c2ccccc21 | . | . | 11.9µM* | 23.7µM* | .
CCCCn1c(=O)c(C(=O)NCc2ccccc2OC)c(O)c2ccccc21 | 23.3% | 0.0 | ? | ? | 4.2%
